HTT aggregate: inhibitors of mutant huntingtin aggregate formation in PC12 cells; PC12 HttQ103-GFP aggregates, Acumen cytometry, 40 h; Potency, µM (doses to about 46.1 µM), inactives show at the top dose activity change, negative = inhibition, actives largely listed as inhibitors; 220,000 compounds, 1.1% hits; AID 1688; note: % is set by controls: 0 for no effect and ±100 for the full control effect; nearly all actives have a fitted effect of over 60% in size
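Steps: seed 1500 PC12 HTTQ103-GFP cells/well; add tebufenozide, 100 nM final; add compound titration; add ATPLite reagent; quantify GFP aggregates by laser scanning cytometry.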
HTT cytoprotect: protects HTT-Q103 PC12 cells, measured by ATP. PC12 HTT-Q103 induced, cytoprotection, ATP luminescence, 40 h. Potency, µM (doses to about 56.4 µM), inactives show cytoprotection (ATP increase), hits mostly activators. 230,000 compounds, 0.14% hits; note: % of control where 0% means no effect; nearly all actives have a fitted effect of over 45% in size
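ATP quantification (ATPlite) reports survival of PC12 cells in which tebufenozide, 100 nM final, switches on Htt exon 1 with 103 glutamines linked to GFP; compounds are titrated.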
HepG2 tox-1: kills HepG2 cells in TGF-b inhibitor counter-screen; HepG2 CAGA-GFP viability, ATP luminescence, 18 h; Potency, µM (doses to about 46.1 µM), inactives show at the highest dose activity change, negative = cytotoxicity, usual class: cytotoxic; 410,000 compounds, 0.76% hits; AID 588856
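CellTiter-Glo luminescence gave cytotoxicity after 18 hours at 37 degrees C. The cells were HepG2 CAGA-GFP in 1% FBS DMEM, stimulated with 500 pg/mL TGF-beta after compound addition. %Activity was normalised to no-cell wells (complete cell-killing) and DMSO (no toxicity), and curves were fitted and classified.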
TGFb SMAD3 inh: TGF-b pathway inhibition; AID 588855; Potency, µM (top dose mostly 46.1 µM), for inactives: at the top dose activity, negative = inhibition, usual class: inhibitors; HepG2 CAGA-GFP TGF-b/SMAD3 reporter, GFP fluorescence, 18 h; TGF-beta stimulated, 500 pg/mL final; 410,000 compounds, 1.2% hits; note: % is set by controls: 0 for no effect and ±100 for the full control effect; nearly all actives have a fitted effect of over 65% in size
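Inhibition was scored as loss of TGF-beta-induced (500 pg/mL final, 18 hours, 37 degrees C) GFP in HEPG2 cells carrying a CAGA-GFP reporter, in DMEM with 1% FBS. Well GFP was summed per cell; Activity was normalised to unstimulated and stimulated DMSO wells, then concentration-response fitting.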
ATXN2 expr inh: ATXN2 expression inhibition; Potency, µM (doses to about 57 µM), for inactives: top-dose activity change, negative = inhibition, most hits filed as inhibitors; AID 1745845; HEK-293 ATXN2-luciferase reporter, luminescence, 24 h; 360,000 compounds, 0.72% hits; note: % is set by controls: 0 for no effect and ±100 for the full control effect; nearly all actives have a fitted effect of over 55% in size
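qHTS (up to 57 uM final) was run with 24 h compound exposure of reporter cells at 37 °C. Each well was multiplexed: SteadyGlo luminescence measured ATXN2-luciferase expression after a fluorogenic Gly-Phe-AFC viability readout (25 uM final).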
S2 tox: viability counter-screen for ATXN expression inhibitors; S2 cells (HEK-293 line with an ATXN2-luciferase reporter) viability, CellTiter-Fluor protease fluorescence, 24 h; Potency, µM (highest dose often 56.7 µM), hits mostly cytotoxic; 400,000 compounds, 0.49% hits; AID 651635; note: nearly all actives have a fitted effect of over 40% in size
TGFb CAGA inh: confirmation of TGF-b signaling inhibitors in HepG2 reporter cells. shares compounds with TGFb SMAD3 inh. HepG2 CAGA-GFP TGF-b reporter, GFP fluorescence, 18 h; cells stimulated with TGF-beta, 500 pg/mL. Potency, µM (series often up to 46.1 µM), for inactives: top-dose activity, negative = inhibition, actives largely listed as inhibitors. 1,600 compounds, 63% hits. AID 720534; note: % is set by controls: 0 for no effect and ±100 for the full control effect; nearly all actives have a fitted effect of over 65% in size
HepG2 tox-2: HepG2 cytotoxicity, TGF-b inhibitor counterscreen. shares compounds with TGFb SMAD3 inh. HepG2 CAGA-GFP viability, ATP luminescence, 18 h; cells stimulated with TGF-beta, 500 pg/mL. Potency, µM (top dose mostly 46.1 µM), for the others: at the top dose activity, negative = cytotoxicity, usual class: inhibitors. 1,600 compounds, 27% hits. AID 720535; note: % is set by controls: 0 for no effect and ±100 for the full control effect; nearly all actives have a fitted effect of over 70% in size
TGFb CCL64 inh: TGF-b inhibition, CCL64 orthogonal assay; shares compounds with TGFb SMAD3 inh; CCL64 CAGA-GFP reporter, TGF-b stimulated, GFP fluorescence, 18 h; Potency, µM (titrated, usually from 46.1 µM), inactives show top-dose activity, negative = inhibition, usual class: inhibitors; 1,600 compounds, 41% hits; AID 720536; note: nearly all actives have a fitted effect of over 65% in size
COP TGFb inh: validation of TGF-b inhibitors in HepG2 COP promoter reporter. 1,600 compounds, 3% hits. shares compounds with TGFb SMAD3 inh. HepG2 COP-GFP TGF-b reporter, GFP fluorescence, 18 h; cells stimulated by added recombinant TGF-beta. Potency, µM (doses to about 46.1 µM), for inactives: at the highest dose activity, negative = inhibition, usual class: inhibitors; note: nearly all actives have a fitted effect of over 70% in size
* hit, by the source's call; i = inactive; ? = inconclusive; / = not tested or not shown; [ ] = remark or other dose. Compounds with a hit are over-represented: about 2.8% of the library has one in this group of screens. Calls come from the whole dose curve; as a rule, active = well fitted curve in the direction sought with a large enough effect; inconclusive = small, poorly fitted or top-dose-only effect, or another doubt; inactive = no such curve, though single readings can be large; an effect the other way counts as inactive or inconclusive. Potency is the fitted concentration of half-maximal effect.

SMILES	HTT aggregate	HTT cytoprotect	HepG2 tox-1	TGFb SMAD3 inh	ATXN2 expr inh	S2 tox	TGFb CAGA inh	HepG2 tox-2	TGFb CCL64 inh	COP TGFb inh
O=[N+]([O-])c1ccc2c(c1)/C(=C/c1ccc(C=S)cc1)C=C2	/	/	-1%	-8%	/	/	/	/	/	/
COc1cccc2c1C(CO)N1C(C#N)C3CC(C(=O)O)C(C1C2)N3C (stereo unspecified)	1.1µM*	-55%[10 µM]	16%	1.3µM*	0.28µM*	i	0.65µM*	0.52µM*	7.3µM*	-4%
COC(=O)C(Cc1c[nH]c2ccccc12)NC(=O)CNC(C)=O (stereo unspecified)	5%	5%	-1%	34%	1%	i	/	/	/	/
CC(=O)Nc1ccc(S(=O)(=O)N2CCN(Cc3nc4sc(C)c(C)c4c(=O)[nH]3)CC2)cc1	12%[9.22 µM]	-2%[10 µM]	-7%	?	-12%	i	-6%	-11%	16%	-15%
COc1ccc(CC(N)c2csc(NC(=O)Nc3ccccc3C(C)C)n2)cc1 (stereo unspecified)	/	/	-106%	5.6µM*	?	?	?	?	?	?
COc1ccc(NC(=O)N2CC3(CCNCC3)C2)cc1	/	-14%	/	/	/	/	/	/	/	/
CCOC(=O)c1ccc(/C=C2/C=C(c3ccccc3)N(c3ccc(Cl)c(C(=O)O)c3)C2=O)cc1	0%	/	-35%	-29%	11µM*	?	/	/	/	/
Nc1nc2c(s1)COc1ccccc1-2	12%[9.22 µM]	12%[10 µM]	9%	4%	/	i	/	/	/	/
COC(=O)c1c(SCC(=O)Nc2ccccc2C(F)(F)F)[nH]c2ccc(Cl)cc2c1=O	/	/	4%	?	5%	i	/	/	/	/
CCN(CC)CC(=O)OCC(=O)[C@@]1(O)CC[C@H]2[C@@H]3CCC4=CC(=O)CC[C@]4(C)[C@H]3[C@@H](O)C[C@@]21C	/	/	/	/	-6%	i	/	/	/	/
Cc1ncsc1CCC(=O)N1CCCC(c2nc(-c3ccncc3)ncc2-c2ccccc2)C1 (stereo unspecified)	/	/	/	/	/	i	/	/	/	/
O=C(O)CC(O)CC(O)/C=C/c1c(C2CC2)nc2ccccc2c1-c1ccc(F)cc1 (stereo unspecified)	-38%	-254%	/	/	/	/	/	/	/	/
Cc1nc(-c2ccc(S(=O)(=O)N3CCCN(CCc4ccccc4)CC3)s2)cs1	5%[9.22 µM]	14%[10 µM]	-19%	8.9µM*	-10%	i	8.2µM*	?	?	65%

Screening results: PubChem, National Center for Advancing Translational Sciences (NCATS)
